Consider 20 compounds from PubChem BioAssay (EPA / NIEHS).

Records with an inconclusive call do not appear. Active and inactive are the calls of the source. The calls were made as follows: active = hit-call score of the fitted dose curve at least 0.9, where 1 is the maximum; inconclusive = response in the unintended direction; inactive = score below 0.9.

A short description of this test: Tanguay_ZF_120hpf_OTIC_legacy: (Legacy) Oregon State University Tanguay Lab 120 Hour Post-fertilization zebrafish Assay for Otic Vesicle Malformation (AID 2283639). In outline:
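Brightfield scoring at 120 hpf, binary present/absent; DMSO negative control, 5uM trimethyltin chloride positive control. Static exposure at 28C, final DMSO 0.64% (vol/vol). Dead embryos not scored for malformation.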
In general, AC50 refers to the concentration giving half of the maximal activity seen. Turning to `CC1=C(/C=C/C(C)=C/C=C/C(C)=C/C(=O)O)C(C)(C)CCC1`, the AC50 is 211 nM (active).
As to `CCCCCCCCOC(=O)CCCCCCCCC(=O)OCCCCCCCC`, the compound was classed as inactive.
Consider `CCOC(=O)CC(O)(CC(=O)OCC)C(=O)OCC`, for which the compound was classed as inactive.
Take `CC[C@H](C)[C@@H](C(=O)O)n1sc2ccccc2c1=O`: the compound was classed as inactive.
For `CCCCCCCCCCCCCCCS(=O)(=O)Oc1ccccc1`, the compound was called inactive.
Same read-out and setting: the entry for `CC(=O)NC1(c2cccc(F)c2)CCN(CC[C@@]2(c3ccc(Cl)c(Cl)c3)CN(c3ccccc3)C(=O)CO2)CC1` is “inactive”; for `Cc1cc(C)c(O)c(C)c1` it is “inactive”.
As for `CC(C)(C)c1cccc(C(C)(C)C)c1O`, the compound was called inactive.
Same read-out and setting: the value for `CCCOc1sc(C(=O)N2CCC(c3cc(CN)ccc3F)CC2)c(C)c1Br` was “inactive”; that for `OC1CCCCC1` was “inactive”.
In the case of `CCc1nn(C2CCCCC2)c2cc(C3(C#N)CCC(C(=O)O)CC3)ccc12` (stereo not given), the half-maximal activity concentration (AC50) was 3660 nM (active).
Consider `CC(=O)CC(C)(C)O`, for which the compound was classed as inactive.
On to `CCC(=C(c1ccc(O)cc1)c1ccc(OCCN(C)C)cc1)c1ccccc1`, for which the compound was classed as inactive.
On the same count and under the same terms, the value for `CCCCCCC(=O)O` was “inactive”; that for `COC(=O)CCCCC(=O)OC` was “inactive”.
On to `C=C(C)C(=O)OCCC(F)(F)C(F)(F)C(F)(F)C(F)(F)C(F)(F)C(F)(F)F`, for which the compound was called inactive.
Turning to `CC(C)CCCCCCOC(=O)CCCCC(=O)OCCCCCCC(C)C`, the call was inactive.
Consider `O=C(O)c1ccccc1C(c1ccc(O)cc1)c1ccc(O)cc1`, for which the call was inactive.
Still for that read-out and setting: the value for `OCCC(F)(F)C(F)(F)C(F)(F)C(F)(F)C(F)(F)C(F)(F)F` was “inactive”; that for `C[C@@H]1C[C@H]2[C@@H]3CCC4=CC(=O)C=C[C@]4(C)[C@@]3(F)[C@@H](O)C[C@]2(C)[C@@]1(O)C(=O)COP(=O)(O)O` was “inactive”.
